# In PubChem BioAssay:
# A number with no mark means an inactive call. Activity calls are given as the source filed them. Rule as the data show it, unless noted: active = inhibition above about 36%; inactive = the rest.
# How the values were obtained:
# [1] = tested on: transactivating tegument protein VP16 (Human herpesvirus 1); assay: compounds suppressing VP16-driven luciferase signal – cell-based, luminescence, single concentration, counter-screen for SRC2 inhibitor project (AID 652007); details: cell-based VP16 transactivation luciferase reporter, at 8.9 µM, active compounds read high
# [2] = biological target: Nuclear receptor coactivator 2 (Homo sapiens) (UniProt Q15596); assay: inhibition of GAL4-SRC2 driven luciferase expression – cell-based, luminescence, HEK293, triplicate, confirmation (AID 652008;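 active = mean inhibition above 46.5%, the solvent-only control mean plus 3 SD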;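 also: 0% = DMSO-treated cells and 100% = Gossypol at 36 µM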); details: HEK293 GAL4-SRC2 luciferase reporter, at 8.9 µM, active compounds read high
# Chain of Nuclear receptor coactivator 2 (Homo sapiens) (Q15596 whole entry, looked up, the tested form may be a part): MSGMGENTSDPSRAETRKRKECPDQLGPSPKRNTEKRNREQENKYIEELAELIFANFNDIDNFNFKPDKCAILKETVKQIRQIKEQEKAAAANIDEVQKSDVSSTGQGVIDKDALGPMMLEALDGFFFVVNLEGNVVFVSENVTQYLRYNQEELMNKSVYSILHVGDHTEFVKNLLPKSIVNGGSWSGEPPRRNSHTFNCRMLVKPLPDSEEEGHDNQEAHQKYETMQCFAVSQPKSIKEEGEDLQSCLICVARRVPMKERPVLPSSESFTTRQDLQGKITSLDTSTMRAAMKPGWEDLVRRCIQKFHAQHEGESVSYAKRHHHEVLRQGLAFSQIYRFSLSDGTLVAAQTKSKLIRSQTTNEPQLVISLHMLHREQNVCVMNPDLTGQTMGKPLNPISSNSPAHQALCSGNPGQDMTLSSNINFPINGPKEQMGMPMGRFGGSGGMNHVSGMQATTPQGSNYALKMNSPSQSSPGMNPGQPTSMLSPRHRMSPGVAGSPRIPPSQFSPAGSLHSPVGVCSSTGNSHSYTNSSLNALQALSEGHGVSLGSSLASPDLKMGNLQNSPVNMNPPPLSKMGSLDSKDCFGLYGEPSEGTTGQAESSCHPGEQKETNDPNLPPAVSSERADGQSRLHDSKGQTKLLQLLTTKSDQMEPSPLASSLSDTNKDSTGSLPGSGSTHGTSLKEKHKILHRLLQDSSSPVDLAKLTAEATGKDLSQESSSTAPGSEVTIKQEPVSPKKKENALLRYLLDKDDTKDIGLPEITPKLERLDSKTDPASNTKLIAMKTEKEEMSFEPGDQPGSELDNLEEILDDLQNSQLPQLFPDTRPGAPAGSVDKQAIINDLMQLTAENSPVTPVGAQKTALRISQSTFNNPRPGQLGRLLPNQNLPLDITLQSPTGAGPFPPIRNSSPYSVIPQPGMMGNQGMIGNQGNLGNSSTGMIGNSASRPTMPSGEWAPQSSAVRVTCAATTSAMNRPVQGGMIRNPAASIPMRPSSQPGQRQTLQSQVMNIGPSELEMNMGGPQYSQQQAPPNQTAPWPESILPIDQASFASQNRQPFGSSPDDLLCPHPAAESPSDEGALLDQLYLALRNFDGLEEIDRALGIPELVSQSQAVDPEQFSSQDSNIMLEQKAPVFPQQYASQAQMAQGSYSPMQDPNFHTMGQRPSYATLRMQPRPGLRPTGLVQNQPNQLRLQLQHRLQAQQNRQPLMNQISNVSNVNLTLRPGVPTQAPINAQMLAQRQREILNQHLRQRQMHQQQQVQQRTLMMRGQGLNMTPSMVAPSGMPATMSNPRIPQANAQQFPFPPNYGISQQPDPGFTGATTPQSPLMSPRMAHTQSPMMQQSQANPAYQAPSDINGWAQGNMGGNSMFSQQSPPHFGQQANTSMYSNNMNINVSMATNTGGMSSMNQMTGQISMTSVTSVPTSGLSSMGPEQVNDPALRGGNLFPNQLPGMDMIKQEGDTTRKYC
SMILES,inhibition [1] [%],inhibition [2]
NC(Cc1ccc(Cl)cc1)c1csc(NC(=O)NCC2CCCCC2)n1 (stereo not given),-2.01,3.16%
COc1cccc(N2C(=O)CC(NNC(=O)c3cccs3)C2=O)c1 (stereo not given),-15.3,-23.7%
CNc1ccccc1C(=O)OC(C)C(=O)Nc1ccc(Cl)cn1 (stereo not given),-10.2,20.9%
COC(=O)c1ccc(-c2nc3cc(N)ccc3o2)cc1,-20.4,49.8% (active)
Cc1nnc(SCc2nc3sc(C(=O)O)c(C)c3c(=O)[nH]2)s1,21.2,9.02%
